Screening data: PubChem BioAssay, several laboratories
Hits are enriched below; roughly 4.2% of the tested compounds scored in any of these assays.
Wnt bcat act – activates Wnt/beta-catenin signaling in a reporter cell assay; activator, plate reader; activation, % at 9.35 µM; 1.2% of 300,000 active; in the data active = activation above about 30%, passing the limit was not always enough
hgDAF-12 ag – agonists of H. glycines DAF-12 nuclear receptor; 1.8% of 370,000 active; AID 687014; activation, % at 6.8 µM; HEK293 GAL4-hgDAF12 UAS-luciferase reporter, agonist luminescence; normalized to butyrate control;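 active = activation above a cutoff set at the mean of all screened compounds plus 3 SD, cut at about 10% in these data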
DAX1 inh – DAX1 (NR0B1) inhibition, primary screen; 1.1% of 370,000 active; inhibition, % at 6.8 µM; HEK293T StAR-luciferase reporter, SF-1/DAX-1 repression relief; AID 652010;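 active = inhibition above the mean over all tested compounds plus 3 SD, cut at about 3.6% in these data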;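 note: higher inhibition means more luminescence from relief of DAX-1 repression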
hcDAF12 agonist – H. contortus DAF-12 activation, primary screen; HEK293 hcDAF-12 lit1-tk-luc reporter, luminescence; 0% DMSO, 100% Δ7-dafachronic acid; activation, % at 6.8 µM; 1.4% of 370,000 active; AID 652067;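 active = activation above the mean of all tested compounds plus 3 SD, cut at about 5.5% in these data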
esBAF inh – inhibitors of esBAF chromatin remodeling in mouse ES cells; Bmi1-luciferase knock-in reporter, 24 h; 100% = twice the neutral-well signal; reporter increase, % at 12.5 µM; AID 602393; 2% of 350,000 active; in the data active = activation above about 40%;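 note: a rise in the Bmi1 reporter signal indicates esBAF inhibition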
ssDAF-12 act – activates DAF-12 receptor from parasite S. stercoralis | HEK293 ssDAF-12/GRIP1 lit1-tk-luc reporter, luminescence; % of 3 µM dafachronic acid response | activation, % at 6.8 µM | 1% of 370,000 active | AID 652126;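 active = activation above the mean over all tested compounds plus 3 SD, cut at about 0.9% in these data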
Hits are given with their value; - = inactive; ? = inconclusive; . = no result shown; ! = not confirmed by another sample.

SMILES	Wnt bcat act	hgDAF-12 ag	DAX1 inh	hcDAF12 agonist	esBAF inh	ssDAF-12 act
Cc1ccc(-n2nc(C)c3c(C)cc(=O)[nH]c32)cc1	-	-	-	-	-	3.5
CSCCC(NC(C)=O)C(=O)Oc1ccc2c3c(c(=O)oc2c1)CCCC3 (configuration not stated)	-	-	-	-	-	-
C[C@H](O)C#Cc1ccc2c(c1)O[C@@H](CN(C)C(=O)CC1CC1)[C@H](C)CN([C@H](C)CO)S2(=O)=O	.	.	.	.	-	.
COc1ccccc1Cc1c(-c2cccc(Cl)c2)nc2ccc(Cl)cn12	-	-	-	-	-	-
O=C(C[C@H]1C[C@H]2c3cc(NC(=O)NC4CCCC4)ccc3O[C@H]2[C@@H](CO)O1)NC1CCCCC1	.	.	.	.	-	.
CCOc1ccc2nc(NC(=O)c3cnccn3)sc2c1	-	-	-	-	49.2	-
CN(C)CCNC(=O)c1ccccc1	-	-	-	-	-	-
Cc1c(C(=O)Nc2cccc([N+](=O)[O-])c2)csc1-c1ccccc1	.	-	-	-	49.7	-
Cc1[nH]c2ccccc2c1/C=N/NC(=O)Nc1ccccc1	-	-	-	6.0	.	-
CC(C(=O)Nc1cccnc1)C1Sc2ccccc2NC1=O (configuration not stated)	-	-	-	6.0	.	-
COc1ccc(-c2nc(C#N)c(NCCc3ccccc3)o2)cc1	-	-	-	-	.	-
Cc1ccc2oc(-c3cccc(NC(=S)NC(=O)c4cccs4)c3)nc2c1	-	-	-	-	.	-
O=C1c2ccccc2C(=O)C1c1ccncc1	-	-	4.0	5.6	-	-
CCOc1ccc(Nc2oc(-c3ccc(Cl)cc3)nc2C#N)cc1	?	-	-	-	67	-
N#CCCn1ccc(NC(=O)c2ccc(Cl)cc2)n1	-	-	-	-	-	-
Cc1ccc(OCC(=O)Nc2ccc(F)cc2)c([N+](=O)[O-])n1	-	-	-	-	.	-
C[C@@H]1CN([C@H](C)CO)C(=O)Cc2cc(NS(=O)(=O)c3ccc(Cl)cc3)ccc2O[C@H]1CN(C)Cc1ccc(C(=O)O)cc1	.	.	.	.	-	.
O=C(CNC(=O)c1ccc(N2C(=O)c3ccccc3C2=O)cc1)OCC(=O)c1ccc(Cl)cc1	-	-	-	-	.	1.7
O=C(Nc1nc(-c2ccccc2)cs1)c1ccc(Br)o1	-	-	-	-	-	-
COc1ccc2oc(=Nc3ccc(C(=O)O)cc3)c(C(=O)NCc3ccco3)cc2c1	-	-	-	-	.	-
COc1cc(NS(=O)(=O)c2ccc(N/C=C\C(=O)c3ccc(F)cc3)cc2)nc(OC)n1	-	-	-	6.4	.	-
Cc1cc(C(=O)Nc2ccc(OCc3ccccc3)cc2)c(C)o1	-	-	-	-	44	-
C[C@]12CC[C@H]3C(=CCc4cc(O)ccc43)[C@@H]1CCC2=O	-	-	-	-	30.9!	-
CCc1nc2c(oc3ccccc32)c(=O)[nH]1	.	-	-	-	-	-
CC(C)CC(=O)N/C(N)=N/c1nc2ccccc2o1	53	-	-	-	75	-
SMILES	Wnt bcat act	hgDAF-12 ag	DAX1 inh	hcDAF12 agonist	esBAF inh	ssDAF-12 act
C[C@@H]1CN([C@@H](C)CO)C(=O)Cc2cc(NC(=O)Nc3ccc(C(F)(F)F)cc3)ccc2O[C@@H]1CN(C)S(C)(=O)=O	.	.	.	.	-	.
OC(CCN1CCCCC1)(c1ccccc1)c1ccccc1	-	-	-	-	-	-
Cc1noc(C)c1S(=O)(=O)Nc1cccc2c1O[C@H](CN(C)C(=O)NC1CCCCC1)[C@H](C)CN([C@H](C)CO)C2=O	.	.	.	.	-	.
O=S(=O)(O)c1cc2oc(-c3ccccc3)nc2c2ccccc12	-	-	-	5.8	-	-
COc1cccc2sc3cc(NCCCN4CCOCC4)ccc3c(=O)c12	-	-	-	-	-	-
CC(C)(C)c1nnc(NC(=S)Nc2ccccc2)s1	-	11	-	-	75	-
CCC(=O)N1[C@@H]2c3ccc(-c4cncnc4)c(=O)n3C[C@H]1[C@H](CO)[C@H]2C(=O)N1CCc2ccccc2C1	.	.	.	.	-	.
O=C(C1CCCCC1)N1CCc2ccccc21	-	-	-	-	-	-
O=C(NC(Cc1c[nH]c2ccccc12)C(=O)O)c1ccccc1 (configuration not stated)	-	-	-	-	-	1.2
O=C(Nc1ccc(Cl)cn1)c1ccc(Oc2ccccc2)cc1	-	13	-	-	-	-
O=C(Nc1nc(-c2cccc(Br)c2)cs1)Oc1ccccc1	-	-	-	-	45	-
CCOC(=O)C1=C(CP(=O)(c2ccccc2)c2ccccc2)NC(=O)NC1c1ccc(Cl)cc1 (configuration not stated)	-	-	-	-	-	-
COc1ccc(NC(=O)COc2ccc(Br)cc2)c(OC)c1	-	-	-	-	-	-
CCOC(=O)c1c(-c2ccc(C)cc2)csc1NC(=O)c1cc2ccccc2oc1=O	-	-	-	-	49	-
COC(=O)c1c(-c2ccccc2)csc1NC(=O)c1ccco1	.	11	-	-	98	-
CCCOc1ccc(C(=O)Nc2ccc(Cl)cn2)cc1	-	-	-	5.8	-	-
O=C(Nc1ccn(Cc2ccc(Cl)cc2)n1)c1ccccc1	35.5	-	-	-	56.4	-
CC(=O)N[C@@H]1CC[C@H](CC(=O)NCC2CCCCC2)O[C@H]1CO	.	.	.	.	-	.
O=C(C[C@H]1CC[C@@H]2[C@H](COC[C@H](O)CN2Cc2ccc3c(c2)OCO3)O1)Nc1ccc(-c2ccccc2)cc1	.	.	.	.	-	.
CNC[C@H]1Oc2ccc(NC(=O)C3CCCCC3)cc2C(=O)N([C@@H](C)CO)C[C@H]1C	.	.	.	.	-	.
COc1ccc(C2c3[nH]c4ccccc4c3CCN2C(=O)Cc2nonc2C)c(F)c1 (configuration not stated)	-	-	-	5.7	?	-
NS(=O)(=O)c1ccc(NC(=O)COC(=O)c2ccc3c(c2)OCCO3)cc1	-	-	-	-	-	-
CC(=O)n1c2ccccc2c2nc3ccccc3nc21	.	.	.	.	72.0	.
c1ccc(-c2noc(CC3CCCCC3)n2)nc1	-	12	3.9	-	.	-
CC(=O)N(C)C[C@@H]1Oc2cc(-c3ccc(C)cc3)ccc2S(=O)(=O)N([C@H](C)CO)C[C@@H]1C	.	.	.	.	-	.
c1ccc(NCc2nc(-c3ccccc3)no2)cc1	-	-	-	-	-	-
CCCNC(=O)[C@@H]1[C@@H](CO)[C@@H]2Cn3c(ccc(-c4cccnc4)c3=O)[C@H]1N2C(=O)Nc1ccccc1	.	.	.	.	-	.
COc1ccc(C(=O)/C=C/c2cn(CN3CCN(C)CC3)c3ccccc23)cc1	.	.	.	.	51.4	.
C[C@H](CO)N1C[C@H](C)[C@H](CN(C)C(=O)Nc2ccc(F)cc2)Oc2c(NS(C)(=O)=O)cccc2C1=O	.	.	.	.	-	.
